Screens from PubChem BioAssay.
DRD3 antagonist: qHTS of D3 Dopamine Receptor Antagonist: qHTS | D(3) dopamine receptor (Homo sapiens), P35462 | D3R cells, DiscoveRx beta-arrestin luminescence, antagonist mode; active compounds read low | max response, negative = inhibition, % | 2.5% of 360,000 active; in the data active = max response below about -50%; inconclusive = no clear call, values can overlap the other calls; note: % is set by controls: 0 for no effect and ±100 for the full control effect
Target sequence (P35462 whole entry, looked up): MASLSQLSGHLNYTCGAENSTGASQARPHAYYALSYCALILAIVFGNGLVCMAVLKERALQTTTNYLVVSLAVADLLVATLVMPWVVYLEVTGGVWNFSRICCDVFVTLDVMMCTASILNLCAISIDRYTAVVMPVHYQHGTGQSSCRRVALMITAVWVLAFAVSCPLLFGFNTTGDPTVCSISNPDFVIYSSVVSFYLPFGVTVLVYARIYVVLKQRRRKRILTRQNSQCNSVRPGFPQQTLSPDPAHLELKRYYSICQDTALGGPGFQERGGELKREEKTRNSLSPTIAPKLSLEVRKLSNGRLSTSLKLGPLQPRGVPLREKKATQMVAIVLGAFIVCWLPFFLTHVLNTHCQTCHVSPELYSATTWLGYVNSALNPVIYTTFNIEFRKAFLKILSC
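Cells plated overnight at 1500 cells/well, then exposed to library compounds with dopamine controls for 90 minutes at 37 degrees C. DiscoveRx reagent added for 30–60 minutes at room temperature; luminescence read, quantitative HTS format.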
D3 ag: qHTS of D3 Dopamine Receptor Agonist: qHTS | D3R DiscoveRx beta-arrestin cells, luminescence, 90 min | max activation, % | 0.58% of 410,000 active | AID 652048, 2013; in the data active = max activation above about 30%; note: 0% is about no effect
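Agonist mode: compounds and dopamine controls were applied to plated cells for 90 min at 37 degrees C after an overnight attachment at 1500 cells/well. Luminescent read-out followed 30 - 60 minutes at room temperature with DiscoveRx detection reagent.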
KB-3-1 cytotox: qHTS assay for MDR1-selective chemotherapeutics: Primary screen using the parental adenocarcinoma cell KB-3-1. KB-3-1 viability, CellTiter-Glo ATP luminescence, 72 h. Potency, µM (titrated, usually from 46.1 µM), most hits filed as cytotoxic. AID 1347075, 2019. 1.4% of 400,000 active; note: potency is the fitted concentration of half-maximal effect; % is set by controls: 0 for no effect and ±100 for the full control effect; nearly all actives have a fitted effect of over 60% in size
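72 h, 37 °C compound treatment of KB-3-1 parental cells; CellTiter-Glo added, 10 min, luminescence read. Data corrected against DMSO-only plates and normalized before curve fitting.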
KB-V1 cytotox: qHTS assay for MDR1-selective chemotherapeutics: Primary screen using the drug-selected MDR subline cells KB-V1; KB-V1 MDR cells viability, CellTiter-Glo, 72 h; Potency, µM (series often up to 46.1 µM), actives largely listed as cytotoxic; 3.4% of 400,000 active; AID 1347076, 2019; note: potency is the fitted concentration of half-maximal effect; % is set by controls: 0 for no effect and ±100 for the full control effect; nearly all actives have a fitted effect of over 60% in size
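KB-V1 cells (P-gp-expressing MDR subline of KB-3-1) in phenol-red-free DMEM with 10% FBS were exposed to library compounds over a concentration series for 72 h at 37 degrees C. Viability read by CellTiter-Glo luminescence; concentration-effect curves fitted after normalization.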
SW480 rerep: A quantitative high throughput screen for small molecules that induce DNA re-replication in SW480 colon adenocarcinoma cells; SW480 DNA re-replication, Hoechst DNA content imaging, 48 h; Potency, µM (top dose mostly 46.1 µM), for inactives: top-dose re-replication activation, most hits filed as activators; 1.8% of 340,000 active; AID 624297, 2012; note: potency is the fitted concentration of half-maximal effect; % of control where 0% means no effect; nearly all actives have a fitted effect of over 55% in size
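DNA re-replication was detected as more nuclei of elevated Hoechst intensity after 48 hr exposure to compound (23 nL pinned per well of 250 cells).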
MCF10A rereplic: A quantitative high throughput screen for small molecules that induce DNA re-replication in MCF 10a normal breast cells. MCF 10A DNA re-replication, Hoechst nuclear intensity, 48 h. Potency, µM (series often up to 46.1 µM), for the others: top-dose activity, positive = re-replication, hits mostly activators. 2.9% of 350,000 active; note: potency is the fitted concentration of half-maximal effect; % of control where 0% means no effect; nearly all actives have a fitted effect of over 50% in size
* hit, by the source's call; i = inactive; u = inconclusive; x = no result shown; ! = not active in a repeat; [ ] = remark or other dose. Most compounds without a hit are left out; they make up all but 8.9% or so of the library. Unless noted, calls come from the whole dose curve; as a rule, active = well fitted curve in the direction sought with a large enough effect; inconclusive = small, poorly fitted or top-dose-only effect, or another doubt; inactive = no such curve, though single readings can be large; an effect the other way counts as inactive or inconclusive.

SMILES	DRD3 antagonist	D3 ag	KB-3-1 cytotox	KB-V1 cytotox	SW480 rerep	MCF10A rereplic
CCC(=O)c1ccc(OCCn2cnc3ccccc32)cc1	-2	2	i	21µM*	-2%	-4%
Cc1cc(S(=O)(=O)N2CCCC2)ccc1OCC(=O)NCc1ccccn1	4	14	i	u	-6%	-12%
COC(=O)c1nc(-c2ccccc2)oc1N(C)C	-17	-4	i	16µM*	1%	1%
COc1ccc(OC)c(NC(=O)CCN2CCN(c3ccccc3OC)CC2)c1	-84*	-17	i	i	-4%	-1%
O=C(NCc1cccnc1)c1ccc(-c2ccccc2[N+](=O)[O-])o1	-55*	-6	i	i	4%	u
C(#CCN1CCCC1)CC(c1ccccc1)c1ccccc1	-14	-23	i	u	4%	13µM*
CC1(C(=O)N/N=C/c2ccc([N+](=O)[O-])o2)CC1(Br)Br (centres undefined)	0	-17	u	18µM*	4.6µM*	u
COc1ccc(-c2ccc(-c3nc4ccc(C)cn4c3NC3CCCCC3)cc2OC)cc1	43	55*!	u	16µM*!	u	u
Cc1cc(C)cc(OCC(=O)N/N=C/c2ccc([N+](=O)[O-])o2)c1	8	8	i	u	u	u
Cc1ccc(NC(=O)c2ccc(NCCCN3CCC(C)CC3)c([N+](=O)[O-])c2)cc1F	-65*	-13	i	i	u	19%
COc1ccc(Cn2c(SCC(=O)N3CCN(c4ccc(F)cc4)CC3)nc3ccccc32)cc1	x	-10	u	i	x	x
c1ccc(OCCCCN2CCCCC2)cc1	u	-7	i	i	-1%	u
COc1ccc(-c2nc3ccc(C)cn3c2Cc2ccsc2)cc1OC	-3	-9	i	23µM*	x	x
CCc1nn2c(=O)cc(COc3ccc(/C=C(\C#N)C(=O)Nc4ccc(C)cc4)cc3)nc2s1	x	-9	i	i	x	x
COc1ccccc1-c1sc2cc3c(cc2c1-c1ccc(OCCN2CCCCC2)cc1)OCO3	-1	-4	u	u	5%	10µM*
CCCN(CCC)S(=O)(=O)c1ccc(N2CCCCS2(=O)=O)cc1	x	-12	i	i	x	x
Cc1cccc(NC(=O)Cn2cnc3sc(C)c(S(=O)(=O)N4CCC(C)CC4)c3c2=O)n1	49	35*	i	i	-2%	6%
CS(=O)(=O)c1cccc(C(=O)OCC(=O)c2ccc3c(c2)OCCO3)c1	0	3	i	i	1%	-2%
Cc1nnc(-c2cccc(Br)c2)c2cn(-c3cccc(Br)c3)nc12	10	2	u	9.2µM*	-5%	u
CCc1ccccc1NC(=O)N1CCCn2nc(C)cc21	x	5	x	x	x	x
CC(/C=N/n1c(-c2cccnc2)n[nH]c1=S)=C\c1ccccc1	-25	-10	i	16µM*	-10%	12%
Cc1ccc(NC(=O)Cn2ncc3c4ccccc4n(Cc4ccccc4)c3c2=O)cc1Cl	x	6	i	i	x	x
COc1ccc(-c2cc(C(=O)N3CCN(c4ccccc4)CC3)c3ccccc3n2)cc1OC	21	2	i	u	18%	13µM*
CCCOc1ccc(OCC(=O)c2[nH]c(C)c(C(C)=O)c2C)cc1	17	4	u	2.9µM*	17%	47%
Cc1ccc(NC(=O)NNC(=O)Cn2nc(-c3ccccc3)c(-c3ccccc3)c(C#N)c2=O)cc1	u	-6	6.5µM*	i	2.9µM*	1.5µM*
SMILES	DRD3 antagonist	D3 ag	KB-3-1 cytotox	KB-V1 cytotox	SW480 rerep	MCF10A rereplic
CCCCC1(CO)C(=O)N(c2ccccc2)N(c2ccccc2)C1=O	-14	-33	i	i	-9%	-1%
O=C(CCN1C(=O)/C(=C\c2cccs2)SC1=S)Nc1nccs1	-52*	13	i	i	-2%	6%
COc1cccc(CN2CCN(C3CCN(c4ccccc4C)CC3)CC2CCO)c1 (centres undefined)	-60*	-5	i	i	6%	7%
COc1ccc(OCCSc2ncccn2)cc1	-17	-3	i	i	-11%	5%
CCn1c(CCc2nc3ccccc3[nH]2)n[nH]c1=S	-8	4	u	i	-1%	4%
Cn1nnnc1SCCCNCc1cccc(OCc2ccccc2)c1	x	-19	i	i	x	x
CCN(Cc1nc(-c2ccc(OC)cc2)oc1C)S(=O)(=O)c1ccc(C)cc1	x	12	i	i	x	x
CC(C)(C)c1nc(N2CCN(C(=O)c3ccco3)CC2)c2nnn(Cc3ccccc3)c2n1	10	18	u	u	u	8.2µM*
C=CCNCCOc1cccc(Br)c1	-76*	-22	i	i	0%	11%
COc1cc2c(cc1OC)C(=Cc1ccc(N(C)C)cc1)C=C2	14	33*	i	i	1%	11%
CCn1cc([N+](=O)[O-])c(C(=O)N2N=C(c3ccc(Cl)c(Cl)c3)CC2c2ccccc2O)n1 (centres undefined)	17	15	u	u	u	u
CCOc1ccccc1N1CCN(C(=O)CC(C)C)CC1	-5	5	i	23µM*	-6%	-1%
Cc1ccc(S(=O)(=O)Nc2ccc(C(OC(=O)c3ccccc3[N+](=O)[O-])(C(F)(F)F)C(F)(F)F)cc2)cc1	-13	-35	u	3.7µM*	u	u
Cc1cccc(N(C)C(=O)Cn2cnc3nc4c(cc3c2=O)CCCC4)c1	x	-13	i	i	x	x
O=C(c1ccco1)N1CCN(C2CN(C3CCCC3)S(=O)(=O)C2)CC1 (centres undefined)	18	5	i	i	x	x
Cn1c(=O)[nH]c(=O)c2c1nc(CN1CCN(c3ccccc3F)CC1)n2Cc1ccc(F)cc1	x	-1	x	x	x	x
CC(=O)Nc1cccc(-c2nnc(SCC(=O)c3cc([N+](=O)[O-])ccc3Cl)o2)c1	x	-1	u	u	x	x
